The source of these data is the supplement of paper PMC6555819.

In this experiment the test system is VDR:RXRa (NR concentration 270 nM, RXRa partner concentration 90 nM). Put plainly: PBM binding z-score (relative to random genomic background probes); higher = stronger binding; sequences stand for … in GC…GCGATTGACAGCGTAGAATGAAGG
How it is done:
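Protein-binding microarray (Agilent 4x180K custom design, double-stranded 60-nt probes: 5' GC cap, 34-nt variable region, 24-nt constant primer region; full probe sequence given). Purified or IVT nuclear receptor:RXRα heterodimers (3:1 NR:RXRα, mostly 270:90 nM) or homodimers were incubated for 1 h in PBS with 2% milk and no ligand, then detected with Alexa488 antibodies. Fluorescence from o1-orientation probes (~5 replicates averaged) was converted to z-scores against 500 random hg19 background probes. Variable regions are seed direct-repeat (DR0–DR5) sites, all their single-nucleotide variants and half-site ablations.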
The sequence AGTCAAACTTCATCTAGGTAACGTAAGATATGCT showed a PBM binding z-score of -0.0435.

On to CCTCGGAGGCCAGAAGGTCAGAGCTGTCCGCTTT, for which the PBM binding z-score was 0.72.

Consider CCTGCTGGGCCATTCAGAGGTCATTGATCATATG, for which the PBM binding z-score amounted to 4.03.

In turn, AGAACGAGGGCAATGAGTTGATAGTACGGGTGGC had a PBM binding z-score of 5.53.

On to GCTAGCAGGCCATTTGGGTTACTCAATGACGGGC, for which the PBM binding z-score was -0.436.

For the sequence CAAACTAGGTGACGAAAGGTCAAAGTCGAATGAC, the PBM binding z-score was 5.16.

Turning to CCTAGTTGGTCATGGTCACACACGCTATAGGTAC, the PBM binding z-score was found to be 0.655.

CAAACGAGGGCATGAGTTGATAGCAAATGCCGAT: the PBM binding z-score amounted to 1.58.

Sequence GCAGACAGGTGAAACGCAGGTAACTCATGGTGGC registered a PBM binding z-score of -0.567.

CCAACTGGGGCAAGGTTACCATAACGCACAGCCA showed a PBM binding z-score of 0.166.

The sequence CGAACTAGGTCATTGAAAGGACAGTGAATAGTAA registered a PBM binding z-score of 2.36.

The sequence CCATACAGGTGAAAGGTAACTCAGTCTGGTACGC showed a PBM binding z-score of 0.988.

For CCGACTGGGGCAACGTTACCATAACGCACAGCCA, the PBM binding z-score was -0.557.

In turn, CCTTCCGGGTCACTGACAGGTTATAGCATTTGGA displayed a PBM binding z-score of 3.83.

In turn, ATCTCTAGGTAAGACTAAGTTCAGTGAAGAACGC gave a PBM binding z-score of 1.7.

CAAACTAGGTCAAGGTCACAGTCGGTTTGTGCCA yielded a PBM binding z-score of 5.06.

On to CCCACTGGGCCAAAAAGGTCATTGATGCCGATAA, for which the PBM binding z-score came out at 4.94.

In turn, TCGTGTAGATCAAAGGTTAAGAAAGCCGAAGCCT displayed a PBM binding z-score of 1.45.

For the sequence TCATATAGGTACAGGTGAAAGTCGAACGATATGA, the PBM binding z-score was 0.846.

For the sequence GCTAGTTGGTCAGCAAAAGGTCACACACCGGTCG, the PBM binding z-score is 4.13.

CCTTACGTGTCAAGGTTATAGCACGGGTGGTACG registered a PBM binding z-score of 0.738.

CCTCGGACGACAACAGGAGGTCAGAGCTGCCAGA yielded a PBM binding z-score of 1.52.

TCGAGTAGGTTACCAATGGGCCATTCAGCTTTCT registered a PBM binding z-score of 0.0845.

In turn, CCTTACGGGTCACCGACAGGTTATAGCATTTGGA showed a PBM binding z-score of 4.44.

TCTATTAGTTGATTAGGGCAACGGAAACAGCGGA showed a PBM binding z-score of 0.621.

CGTGCAAGGTCAAAGGTCAGTGAAGAGATGACGG registered a PBM binding z-score of 6.7.

GCGAGTGGGGCATCAGCAGGTTACCATAACTTAA: the PBM binding z-score is 0.049.

Sequence TCGAGCAGGTTACCAATGGGGCATTCAGCTTTCT returned a PBM binding z-score of 0.08.

CCAGACAGGTGAAAGGGAACTCAGTCTGGTACGC had a PBM binding z-score of -0.152.

CCTCGGAGGACAAAAGGTCAGAGCTGTCCGCTTT showed a PBM binding z-score of 3.17.

With AGAATGAGGTTACGATCAGGGAAACAGAATACAT, the PBM binding z-score was 1.43.

The sequence AGAACGAGGGCACCCTGAGTTGATAGCAGAGTAG came in with a PBM binding z-score of 1.47.

On to ATCTGTAGGTTAAGGGTCATTCAGGTTGGTTCGC, for which the PBM binding z-score amounted to 5.77.

CCTAGCAGGCCAATCTGGGTGACTCAAGGCTTGA gave a PBM binding z-score of -0.769.

In turn, CAAACTAGGTCAGCGGAAGGTCAAAGTCCGCATG came in with a PBM binding z-score of 5.07.

The sequence CAAACTAGCTCACGAAAGGTCAAAGTCGAATGAC returned a PBM binding z-score of 4.32.

With TAGCCTAGGTCATTCAGGGGCCAGTATAGAAAGC, the PBM binding z-score turned out to be 3.26.

Consider TCTGCTAGGTCAACGATGGTCAGCTAGTCTGCTA, for which the PBM binding z-score was 1.43.

Turning to CGTCCAAGGTGAGCAGGTCAGTGAAAGCGACGTG, the PBM binding z-score is 0.0617.

Sequence TCATATAGGAAATACAGGTGAAAGTCGGCATCTA yielded a PBM binding z-score of 1.02.
